Assay results reported in PubChem BioAssay.
For some assays here: Potency and affinity values are given separately. Activity calls are given as the source filed them. Unless noted, no rule for the calls is given here.

Experiments:
[1] = antimalarial activity against Dd2 strain (AID 2302;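 active = growth inhibition above 50% at the single 2 µM test dose, taken to imply half-maximal potency below 2 µM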;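 also: 0% = DMSO untreated growth and 100% = chloroquine plus artemisinin killed control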); details: P. falciparum Dd2 in RBCs, LDH growth readout, 72 h; at 2 µM; active compounds read high
[2] = HepG2 cytotoxicity, primary screen, cytotoxicity control for P. falciparum antimalarial project, cell-based, ATP luminescence (AID 2303;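 active = inhibition above 50%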;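 also: 0% = DMSO wells and 100% = digitonin-killed cells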); details: HepG2 viability, 24-48 h, at 10 µM, active compounds read high
[3] = molecular target: L-lactate dehydrogenase (Plasmodium falciparum (isolate CDC / Honduras)) (UniProt Q27743); assay: PfLDH activity inhibition – cell lysate, 3D7 strain, counter-screen for P. falciparum growth inhibition project (AID 2304);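 also: 0% = vehicle and 100% = reference inhibitor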; details: P. falciparum 3D7 crude extract, LDH APAD/NBT absorbance; at 2 µM; active compounds read high
[4] = inhibition of 3D7 malaria parasite growth – strain 3D7 (AID 2306);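 also: 0% = DMSO wells and 100% = chloroquine plus artemisinin control wells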; details: P. falciparum 3D7 erythrocytic growth, LDH absorbance, 72 h; at 2 µM; active compounds read high
[5] = molecular target: Calcium-dependent protein kinase 1 (Plasmodium falciparum (isolate 3D7)) (UniProt P62344); assay: PfCDPK1 kinase inhibitors, biochemical, TCAMS library (AID 1159585; cut-off not given, nearly all actives have IC50 up to about 0.98 µM;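 also: inhibitors leave more ATP so luminescence rises with inhibition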); details: recombinant PfCDPK1, Kinase-Glo ATP depletion luminescence
[6] = molecular target: Plasmodium falciparum protein kinase 6 (PK6, PF3D7_1337100) (UniProt Q8IDW1); assay: PfPK6 kinase inhibitors, biochemical, TCAMS library (AID 1159586); details: recombinant PfPK6, Kinase-Glo ATP depletion luminescence
[7] = molecular target: Protein kinase 7 (PK7), Plasmodium falciparum 3D7 (PF3D7_0213400) (UniProt Q7YTF7); assay: inhibition of Plasmodium PK7 catalytic activity – biochemical, TCAMS antimalarial set, Kinase-Glo luminescence (AID 1159587); details: recombinant PfPK7, Kinase-Glo ATP depletion luminescence
[8] = molecular target: Calcium-dependent protein kinase 4 (Plasmodium falciparum (isolate 3D7)) (UniProt Q8IBS5); assay: PfCDPK4 kinase inhibitors, biochemical, TCAMS library (AID 1159588; cut-off not given, nearly all actives have IC50 up to about 0.91 µM); details: recombinant PfCDPK4, Kinase-Glo ATP depletion luminescence
Sequence of Calcium-dependent protein kinase 4 (Plasmodium falciparum (isolate 3D7)) (Q8IBS5 whole entry, looked up): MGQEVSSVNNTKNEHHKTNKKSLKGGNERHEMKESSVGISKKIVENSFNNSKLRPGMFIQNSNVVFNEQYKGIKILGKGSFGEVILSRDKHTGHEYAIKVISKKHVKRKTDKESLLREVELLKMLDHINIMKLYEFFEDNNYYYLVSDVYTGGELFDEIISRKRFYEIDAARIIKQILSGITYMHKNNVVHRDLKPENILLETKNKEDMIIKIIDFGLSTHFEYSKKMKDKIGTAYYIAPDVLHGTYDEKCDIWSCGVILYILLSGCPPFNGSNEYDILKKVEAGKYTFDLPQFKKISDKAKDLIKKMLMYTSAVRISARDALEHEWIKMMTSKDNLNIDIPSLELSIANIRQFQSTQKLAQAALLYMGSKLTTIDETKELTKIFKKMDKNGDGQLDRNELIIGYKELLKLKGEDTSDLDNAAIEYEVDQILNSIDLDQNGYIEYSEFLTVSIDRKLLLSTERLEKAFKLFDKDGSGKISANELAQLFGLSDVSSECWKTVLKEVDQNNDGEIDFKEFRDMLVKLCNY

Sequence of Protein kinase 7 (PK7), Plasmodium falciparum 3D7 (PF3D7_0213400) (Q7YTF7 1-343): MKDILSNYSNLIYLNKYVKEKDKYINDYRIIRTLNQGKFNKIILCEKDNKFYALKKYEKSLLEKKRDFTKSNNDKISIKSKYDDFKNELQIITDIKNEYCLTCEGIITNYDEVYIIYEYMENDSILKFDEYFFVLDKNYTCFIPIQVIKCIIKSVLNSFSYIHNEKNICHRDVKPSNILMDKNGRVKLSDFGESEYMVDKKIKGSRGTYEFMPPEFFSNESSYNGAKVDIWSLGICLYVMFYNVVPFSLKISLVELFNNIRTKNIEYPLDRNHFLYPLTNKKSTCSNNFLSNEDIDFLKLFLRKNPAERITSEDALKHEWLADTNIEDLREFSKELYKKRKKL
Sequence of Plasmodium falciparum protein kinase 6 (PK6, PF3D7_1337100) (Q8IDW1 1-305): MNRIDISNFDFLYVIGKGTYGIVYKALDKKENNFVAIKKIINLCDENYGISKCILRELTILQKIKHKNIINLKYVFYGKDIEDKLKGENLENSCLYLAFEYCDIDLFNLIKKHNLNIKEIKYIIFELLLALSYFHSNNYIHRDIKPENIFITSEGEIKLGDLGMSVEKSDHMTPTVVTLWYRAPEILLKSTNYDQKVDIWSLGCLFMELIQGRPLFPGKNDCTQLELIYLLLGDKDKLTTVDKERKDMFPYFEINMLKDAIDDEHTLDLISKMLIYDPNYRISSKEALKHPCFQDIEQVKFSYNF
Sequence of L-lactate dehydrogenase (Plasmodium falciparum (isolate CDC / Honduras)) (Q27743 whole entry, looked up): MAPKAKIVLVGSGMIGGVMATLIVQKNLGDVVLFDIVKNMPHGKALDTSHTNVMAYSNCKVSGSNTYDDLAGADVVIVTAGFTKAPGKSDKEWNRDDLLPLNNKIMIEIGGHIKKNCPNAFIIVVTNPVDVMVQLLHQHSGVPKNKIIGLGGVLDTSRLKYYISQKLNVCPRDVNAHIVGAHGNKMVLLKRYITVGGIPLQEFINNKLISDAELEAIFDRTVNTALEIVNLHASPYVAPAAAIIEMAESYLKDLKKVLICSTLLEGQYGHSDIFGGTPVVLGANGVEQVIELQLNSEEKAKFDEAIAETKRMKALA
Sequence of Calcium-dependent protein kinase 1 (Plasmodium falciparum (isolate 3D7)) (P62344 whole entry, looked up): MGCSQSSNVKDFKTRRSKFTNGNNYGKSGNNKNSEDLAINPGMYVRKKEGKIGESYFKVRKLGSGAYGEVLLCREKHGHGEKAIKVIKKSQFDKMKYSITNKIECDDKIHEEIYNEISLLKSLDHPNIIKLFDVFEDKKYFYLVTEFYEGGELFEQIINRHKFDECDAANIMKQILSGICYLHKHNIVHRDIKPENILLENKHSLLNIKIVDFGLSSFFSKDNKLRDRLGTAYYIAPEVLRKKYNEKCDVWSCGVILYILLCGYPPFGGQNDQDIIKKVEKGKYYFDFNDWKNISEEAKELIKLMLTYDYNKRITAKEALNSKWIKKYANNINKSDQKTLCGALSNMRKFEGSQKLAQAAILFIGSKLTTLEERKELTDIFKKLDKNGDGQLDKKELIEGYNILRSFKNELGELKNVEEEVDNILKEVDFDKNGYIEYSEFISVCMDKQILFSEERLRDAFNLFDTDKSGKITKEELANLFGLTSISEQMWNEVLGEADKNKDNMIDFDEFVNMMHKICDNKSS

Cc1ccc(-c2cnc(N)c3cc(-c4ccnc(N)n4)ccc23)cc1
inactive: inhibition [2] 41% | inhibition [3] -5% | outcome [5] | outcome [6] | outcome [7] | outcome [8]
active: growth inhibition [1] 94% | growth inhibition [4] 99%

Fc1ccc2cc(C=Cc3ccncc3)[nH]c2c1
inactive: inhibition [2] -10% | inhibition [3] 0% | outcome [5] | outcome [6] | outcome [7] | outcome [8]
active: growth inhibition [1] 89% | growth inhibition [4] 100%

CCC(=O)Nc1nnc(Cc2ccc(OC)c(OC)c2)s1
inactive: growth inhibition [1] 1% | inhibition [2] -4% | inhibition [3] -2% | outcome [5] | outcome [6] | outcome [7] | outcome [8]
active: growth inhibition [4] 93%

COc1ccc(N2CCN(CCCCNC(=O)c3ccc(NC(=O)c4ccc(Cl)c(Cl)c4)cc3)CC2)c(OC)c1
active: growth inhibition [1] 98% | growth inhibition [4] 101%
inactive: inhibition [2] 23% | inhibition [3] 4% | outcome [5] | outcome [6] | outcome [7] | outcome [8]

Cc1ccc2nc(-c3ccc(C(=O)NC4CCN(Cc5ccccc5)CC4)s3)[nH]c2c1
active: growth inhibition [1] 83% | growth inhibition [4] 97%
inactive: inhibition [2] 13% | inhibition [3] -5% | outcome [5] | outcome [6] | outcome [7] | outcome [8]

CC1(C)N=C(N)N=C(N)N1OCc1cccs1
inactive: growth inhibition [1] -1% | inhibition [3] -4% | outcome [5] | outcome [6] | outcome [7] | outcome [8]
active: inhibition [2] 60% | growth inhibition [4] 93%

CC(C)Sc1ccc(Cl)cc1CON1C(N)=NC(N)=NC1(C)C
active: growth inhibition [1] 90% | inhibition [2] 66% | growth inhibition [4] 93%
inactive: inhibition [3] 6% | outcome [5] | outcome [6] | outcome [7] | outcome [8]

CC(C)CCNC(=O)C1Cc2c([nH]c3ccc(Br)cc23)C2(CCN(CCc3ccccc3)CC2)N1 (stereo not given)
inactive: inhibition [2] 25% | inhibition [3] 2% | outcome [5] | outcome [6] | outcome [7] | outcome [8]
active: growth inhibition [1] 61% | growth inhibition [4] 101%

O=C(Nc1ccc(OC2CCN(Cc3ccc(F)cc3)CC2)c(Cl)c1)c1ccsc1
inactive: inhibition [2] 5% | inhibition [3] 7% | outcome [5] | outcome [6] | outcome [7] | outcome [8]
active: growth inhibition [1] 90% | growth inhibition [4] 94%

O=S(=O)(NCCCN1CCOCC1)c1ccc2nccc(Nc3ccc(Oc4ccccc4)cc3)c2c1
active: growth inhibition [1] 92% | growth inhibition [4] 95%
inactive: inhibition [2] 1% | inhibition [3] -2% | outcome [5] | outcome [6] | outcome [7] | outcome [8]

COc1cccc2cc(C(=O)N[C@@H](CC(C)C)C(=O)NC3CC[C@@H](C)N(C(=O)Nc4ccncc4)CC3=O)oc12 (stereo not given in full)
inactive: inhibition [2] 7% | inhibition [3] -7% | outcome [5] | outcome [6] | outcome [7] | outcome [8]
active: growth inhibition [1] 90% | growth inhibition [4] 95%

CN1CCN(c2ccc(Nc3ccnc4ccc(-c5ccccc5)cc34)cc2)CC1
inactive: inhibition [2] 20% | inhibition [3] -2% | outcome [5] | outcome [6] | outcome [7] | outcome [8]
active: growth inhibition [1] 101% | growth inhibition [4] 101%

Oc1ccc(CCNc2nc(NCc3ccccc3Oc3ccc(C(F)(F)F)cc3)nc(N3CCNCC3)n2)cc1
inactive: growth inhibition [1] 2% | inhibition [2] 26% | inhibition [3] 0% | outcome [5] | outcome [6] | outcome [7] | outcome [8]
active: growth inhibition [4] 86%

CC(=O)Nc1ccc(CN2CCC(NC(=O)c3ccc(-c4cccc(OC(C)C)c4)s3)CC2)cc1
active: growth inhibition [4] 89%
inactive: growth inhibition [1] 13% | inhibition [2] 14% | inhibition [3] -5% | outcome [5] | outcome [6] | outcome [7] | outcome [8]

Cc1[nH]c(C)c(-c2ccc(CCc3ccc(C(F)(F)F)cc3)nc2)c(=O)c1Cl
active: growth inhibition [1] 97% | growth inhibition [4] 97%
inactive: inhibition [2] 24% | inhibition [3] 2% | outcome [5] | outcome [6] | outcome [7] | outcome [8]

N#CC1(CCCNCCc2ccc(O)cc2)CCCc2c(O)cccc21 (stereo not given)
inactive: growth inhibition [1] 3% | inhibition [2] -2% | inhibition [3] -5% | outcome [5] | outcome [6] | outcome [7] | outcome [8]
active: growth inhibition [4] 95%

O=C(CCCCCCc1ccccc1)Nc1ccc2nc3c(c(NCc4ccccc4)c2c1)CCCC3
inactive: inhibition [2] 19% | inhibition [3] -3% | outcome [5] | outcome [6] | outcome [7] | outcome [8]
active: growth inhibition [1] 98% | growth inhibition [4] 101%

CCc1ccc(CN2CCC(CNC(=O)c3cc(-c4cccc(F)c4)cs3)C2)cc1 (stereo not given)
active: growth inhibition [4] 84%
inactive: growth inhibition [1] 4% | inhibition [2] 23% | inhibition [3] 2% | outcome [5] | outcome [6] | outcome [7] | outcome [8]

COc1ccc(C2C(C(=O)OC3CCCC3)=C(C)NC3=C2C(=O)CCC3)cc1Br (stereo not given)
inactive: inhibition [2] -2% | inhibition [3] 5% | outcome [5] | outcome [6] | outcome [7] | outcome [8]
active: growth inhibition [1] 77% | growth inhibition [4] 94%

Cc1nc2c(c(C)nn2C(C)(C)C)c(C)c1CCC(=O)Nc1ccc(CN2CCCC2)cc1
inactive: growth inhibition [1] 5% | inhibition [2] 1% | inhibition [3] 0% | outcome [5] | outcome [6] | outcome [7] | outcome [8]
active: growth inhibition [4] 89%

CN1CCC(Oc2cc(NC(=O)Nc3ccc(-c4ccncc4)c(C(F)(F)F)c3)ccc2Cl)CC1
active: growth inhibition [1] 92% | growth inhibition [4] 100%
inactive: inhibition [2] 30% | inhibition [3] -1% | outcome [5] | outcome [6] | outcome [7] | outcome [8]

OCCN1CCN(Cc2ccc(-c3cccc(-c4nc5ccccc5[nH]4)c3)cc2)CC1
active: growth inhibition [4] 96%
inactive: growth inhibition [1] 16% | inhibition [2] 32% | inhibition [3] 6% | outcome [5] | outcome [6] | outcome [7] | outcome [8]

Nc1ncc(-c2ccc3ncccc3c2)c(N)n1
active: inhibition [2] 55% | growth inhibition [4] 97%
inactive: growth inhibition [1] -1% | inhibition [3] 2% | outcome [5] | outcome [6] | outcome [7] | outcome [8]

O=[N+]([O-])c1cccc(C=NNc2ccnc3cc(F)ccc23)c1
active: growth inhibition [1] 100% | growth inhibition [4] 100%
inactive: inhibition [2] 4% | inhibition [3] -1% | outcome [5] | outcome [6] | outcome [7] | outcome [8]

COc1ccc(-c2ccc(NC(=O)c3cccc(C#N)c3)cc2)cc1CN1CCC(O)CC1
active: growth inhibition [1] 84% | growth inhibition [4] 101%
inactive: inhibition [2] 21% | inhibition [3] 7% | outcome [5] | outcome [6] | outcome [7] | outcome [8]

Clc1ccc(-n2cnc3c(Nc4ccc(Oc5ccccc5)cc4)ncnc32)cc1Cl
active: growth inhibition [1] 65% | growth inhibition [4] 99%
inactive: inhibition [2] 4% | inhibition [3] 0% | outcome [5] | outcome [6] | outcome [7] | outcome [8]

COc1ccc(C2C(C(=O)Nc3cc(Cl)c(OC)cc3OC)c3ccccc3C(=O)N2C)cc1 (stereo not given)
inactive: inhibition [2] 14% | inhibition [3] 4% | outcome [5] | outcome [6] | outcome [7] | outcome [8]
active: growth inhibition [1] 98% | growth inhibition [4] 101%

O=C(/C=C/c1ccc(Cl)c(Cl)c1)NCCCCCN1CCC(NC(=O)Nc2ccc(C(F)(F)F)cc2)C1 (stereo not given)
active: growth inhibition [4] 100%
inactive: growth inhibition [1] 6% | inhibition [2] 11% | inhibition [3] -2% | outcome [5] | outcome [6] | outcome [7] | outcome [8]

CC(C)(C)OC(=O)NCCc1cccc(-c2c[nH]c3ncc(-c4cccc(NS(C)(=O)=O)c4)cc23)c1
active: growth inhibition [1] 71% | growth inhibition [4] 97%
inactive: inhibition [2] 16% | inhibition [3] -3% | outcome [5] | outcome [6] | outcome [7] | outcome [8]

Cc1ccc(NC(=O)NC2CCN(c3ccnc4cc(Cl)ccc34)CC2)cc1
inactive: growth inhibition [1] 47% | inhibition [2] 4% | inhibition [3] -2% | outcome [5] | outcome [6] | outcome [7] | outcome [8]
active: growth inhibition [4] 101%

O=C1CSc2ccc(CNC3CCN(CCc4c(Cl)cnc5ccc(F)cc45)CC3)nc2N1
active: growth inhibition [1] 52% | growth inhibition [4] 98%
inactive: inhibition [2] 21% | inhibition [3] -2% | outcome [5] | outcome [6] | outcome [7] | outcome [8]

Cc1cc(NC2CCN(Cc3ccccc3)CC2)nc(NCCCCc2ccccc2)n1
active: growth inhibition [1] 60% | inhibition [2] 65% | growth inhibition [4] 100%
inactive: inhibition [3] 2% | outcome [5] | outcome [6] | outcome [7] | outcome [8]

Clc1ccc2c(N3CCN(CCN4CCN(c5ccnc6cc(Cl)ccc56)CC4)CC3)ccnc2c1
active: growth inhibition [1] 100% | growth inhibition [4] 99%
inactive: inhibition [2] 10% | inhibition [3] 1% | outcome [5] | outcome [6] | outcome [7] | outcome [8]

CC1CN(S(=O)(=O)c2ccc(NC(=O)c3cc(-c4ccccc4O)n[nH]3)cc2)CC(C)O1 (stereo not given)
active: growth inhibition [1] 93% | growth inhibition [4] 97%
inactive: inhibition [2] 21% | inhibition [3] 1% | outcome [5] | outcome [6] | outcome [7] | outcome [8]

COc1cccc(OC)c1OCCCOc1c(C)nc(N)nc1N
active: growth inhibition [4] 97%
inactive: growth inhibition [1] -1% | inhibition [2] 31% | inhibition [3] 0% | outcome [5] | outcome [6] | outcome [7] | outcome [8]

CN1CCC[C@H]1COc1ccc(CN2CC[C@H](NC(=O)c3ccc(Cl)c(Cl)c3)C2)c2ccccc12
inactive: inhibition [2] 47% | inhibition [3] -3% | outcome [5] | outcome [6] | outcome [7] | outcome [8]
active: growth inhibition [1] 98% | growth inhibition [4] 101%

Cc1ccc(-c2nc3ccc(C(=O)NC4CCC(N5CCCc6ccc(C#N)cc6C5)CC4)cc3[nH]2)cc1 (stereo not given)
inactive: growth inhibition [1] 49% | inhibition [2] 23% | inhibition [3] -2% | outcome [5] | outcome [6] | outcome [7] | outcome [8]
active: growth inhibition [4] 101%

Cc1ccccc1C(O)CNc1ccnc(Nc2cccc(C#N)c2)n1 (stereo not given)
inactive: growth inhibition [1] 12% | inhibition [2] 22% | inhibition [3] 0% | outcome [5] | outcome [6] | outcome [7] | outcome [8]
active: growth inhibition [4] 94%

COc1ccc(CCN2CCC(Nc3nc4ccccc4n3CCc3ccc(OC)cc3)CC2)cc1
active: growth inhibition [1] 88% | growth inhibition [4] 101%
inactive: inhibition [2] 34% | inhibition [3] -1% | outcome [5] | outcome [6] | outcome [7] | outcome [8]

Oc1cccc(Nc2nc(NCC3CCCO3)c3ccccc3n2)c1 (stereo not given)
inactive: inhibition [2] -9% | inhibition [3] -1% | outcome [5] | outcome [6] | outcome [7] | outcome [8]
active: growth inhibition [1] 87% | growth inhibition [4] 100%
